Source: PubChem (National Center for Advancing Translational Sciences (NCATS))
HPGD block – qHTS Assay for Inhibitors of HPGD (15-Hydroxyprostaglandin Dehydrogenase); purified HPGD, NADH fluorescence kinetic, PGE2 substrate; hit rate 4.3% among 150,000; Potency, µM, for the others: at the top dose activity change, negative = inhibition, usual class: inhibitors; further: potency means the concentration at half of the fitted maximal effect
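20 nM HPGD preincubated 15 min at room temperature with compound in 50 mM Tris-HCl pH 8, 0.01% Tween 20. Started with 1 mM NAD+ and 30 uM prostaglandin E2; NADH fluorescence (360/450 nm) read 5 times over 30-s intervals, last minus first.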
PNC inhibitor – High Content Assay for Compounds that inhibit the Assembly of the Perinucleolar Compartment; PC3M PTB-GFP, PNC prevalence imaging, 16 h; hits give low values; hit rate 3.1% among 140,000; activity change (PNC), negative = inhibition, % at 10 µM;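 active means readout at or below -70, meaning at least 70% loss of cells showing the perinucleolar compartment, a nuclear body marking cancer cells; inconclusive means readout between -30 and a set limit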;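 further: plate controls were DMSO wells for no effect and camptothecin positive control wells for full effect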
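Compounds are pinned in duplicate onto adhered PC3M cells stably expressing GFP-tagged PTB and incubated 16 h at 37 C. Cells are then fixed, nuclei stained with Hoechst, and PNC-positive cells counted.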
ALDH1A1 block – qHTS Assay for Inhibitors of Aldehyde Dehydrogenase 1 (ALDH1A1); Aldehyde dehydrogenase 1A1 (Homo sapiens), P00352; Purified ALDH1A1, NADH fluorescence, propionaldehyde substrate; Potency, µM (titrated, usually from 75.3 µM), for inactives: at the top dose activity, negative = inhibition, usual class: inhibitors; hit rate 7.3% among 220,000;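 further: potency means the concentration at half of the fitted maximal effect; plate controls were no enzyme wells and a reference inhibitor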
Target sequence (P00352 whole entry, looked up): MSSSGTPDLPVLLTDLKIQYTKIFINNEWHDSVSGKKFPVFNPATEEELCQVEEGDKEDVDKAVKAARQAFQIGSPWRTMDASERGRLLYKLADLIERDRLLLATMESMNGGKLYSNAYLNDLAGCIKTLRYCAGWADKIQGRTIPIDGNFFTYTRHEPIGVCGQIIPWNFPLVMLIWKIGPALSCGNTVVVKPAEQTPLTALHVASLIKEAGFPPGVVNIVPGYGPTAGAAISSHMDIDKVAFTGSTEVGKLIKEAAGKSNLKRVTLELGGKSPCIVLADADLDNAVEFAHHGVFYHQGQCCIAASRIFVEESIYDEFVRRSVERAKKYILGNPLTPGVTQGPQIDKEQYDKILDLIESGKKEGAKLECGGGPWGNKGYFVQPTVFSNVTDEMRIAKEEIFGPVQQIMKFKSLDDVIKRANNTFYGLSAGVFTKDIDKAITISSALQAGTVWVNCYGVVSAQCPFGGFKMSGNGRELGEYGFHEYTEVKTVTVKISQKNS
The depositor's hits bear a star; u = inconclusive; x = not tested or not shown; [ ] = remark or other dose. Sampled rows, rich in hits. Any-hit rate of the full collection: about 11%. Unless noted, the call rests on the fitted dose curve; in most records, active means well fitted inhibition curve with a large enough effect (not every such curve was filed as active); inconclusive means small, poorly fitted or top-dose-only effect, or another doubt; inactive means no such curve, though single readings can be large or run the other way. Unless noted, on the % scale 0 is the no-effect control and ±100 the full control effect.

SMILES	HPGD block	PNC inhibitor	ALDH1A1 block
COc1ccc(S(=O)(=O)N2CCN(CC(=O)Nc3ccc(F)c(F)c3)CC2)cc1	-7%	-7	u
O=C1CSc2ccc(C(=O)NCCC3=CCCCC3)cc2N1	-6%	68	7%
COc1ccc(C(=S)N2CCCC2)cc1OC	-15%	68	10%
O=C(COC(=O)c1cc2c(s1)CCC2)Nc1ccc(F)cc1	-15%	u	-14%
Cc1cc(C(=O)CSc2nnc(-c3cccs3)n2Cc2ccccc2)c(C)n1C	-4%	-29	u
Cc1ccc2c(c1)nnn2C1CCN(C(=O)C23CC4CC(CC(C4)C2)C3)CC1	5%	u	18µM*
C[C@H](CCC(=O)O)[C@H]1CC[C@@H]2[C@H]3[C@@H](CC[C@@]21C)[C@]1(C)CC[C@H](O)C[C@@H]1C[C@@H]3O	-2%	x	-5%[20.9 µM]
C=CCC(C)(O)c1cccc(C(F)(F)F)c1 (stereo not given)	-5%	x	0%
CC(C)(C)NC(=O)CSc1nnc(-c2ccco2)n1Cc1ccco1	1%	12	0%
O=C(c1cnc2ccccn2c1=O)N1CCCc2ccccc21	-9%	21	8.9µM*
CCC[C@H](N[C@@H](C)C(=O)N1[C@@H]2CCCC[C@H]2C[C@H]1C(=O)O)C(=O)OCC	-16%	x	7%
CNC(=O)C(=O)NCC1OCCCN1S(=O)(=O)c1cccs1 (stereo not given)	-2%	17	u
CCC(CC)C(=O)Nc1cccc(C(=O)Nc2ccc(S(=O)(=O)Nc3ccc(C)cc3)cc2)c1	-11%	-13	0%
CC(=O)C1=C(O)C(=O)N(c2ccc(S(N)(=O)=O)cc2)C1c1cccc([N+](=O)[O-])c1 (stereo not given)	x	x	2%
N#Cc1nc(-c2cccc3ccccc23)oc1N1CCCCC1	u	49	u
O=C1CCN(N=Nc2cccc(Cl)c2)N1	u	-23	20µM*
CNC(=O)c1[nH]cnc1C(=O)Nc1cccc(OC)c1	-13%	u	28µM*
CCc1nc2sc3c(=O)n(N)cnc3c2c2c1COC(C)(C)C2	-10%	-19	12%
Cc1cccc2c1OCC/C2=N\NC(=O)COc1ccccc1	-7%	40	-2%
O=C(Cc1ccccc1)NN1C(=O)C2C3C=CC(C3)[C@@H]2C1=O (stereo not given in full)	0%	u	3%
O=c1cc(-c2cccc(O)c2O)oc2ccccc12	16µM*	x	-3%
Cc1ccc(S(=O)(=O)Oc2ccccc2/C=N/N=C(N)N)cc1	x	x	-10%
CC(C)NC(=O)Cn1cc(C(=O)C2CC2)c2ccccc21	x	x	-7%
Cc1nc(NC(=O)c2ccc(Br)o2)sc1C	-21%	14	u
CS(=O)(=O)Nc1ccc(C2=NN(S(C)(=O)=O)C(c3ccccc3)C2)cc1 (stereo not given)	u	33	u
SMILES	HPGD block	PNC inhibitor	ALDH1A1 block
O=C(NCc1ccccc1)c1ccc(Br)cc1Br	3.5µM*	83	5%
S=c1[nH]nc(-c2ccco2)n1C1CCCCC1	u	-85*	u
N#Cc1ccc(/C=C/C(=O)c2ccccc2)cc1	x	x	8.9µM*
CCOc1cccc(C(=O)Nc2cc(-c3nn4c(C)nnc4s3)ccc2C)c1	-9%	-15	14%
O=C(CSc1nnc(-c2cccs2)n1-c1ccccc1)N1CCCC1	25µM*	22	u
O=C1CC(=C(c2ccccc2)c2ccccc2)C(=O)N1CCCCN1CCN(c2cccc(Cl)c2)CC1	-5%	-8	0%
COc1ccc(CCNC(=O)NC23CC4CC(CC(C4)C2)C3)cc1	1%	21	u
Cc1cc(-c2n[nH]c(=S)n2CC(C)C)cs1	-15%	24	0%
COc1ccc(-c2nnc3ccc(SC)nn23)cc1	32µM*	-12	u
Cc1cc(C(c2ccc(C)o2)c2ccc(C)o2)c(O)c([N+](=O)[O-])c1	-16%	23	u
CCn1c(CNC(=O)c2cccs2)nnc1SCC(=O)NCCc1ccccc1	-16%	2	7%
Cc1c(NC2=C(Cl)C(=O)N(c3ccccc3)C2=O)c(=O)n(-c2ccccc2)n1C	-22%	-17	u
CCOC(=O)CN=C/C(C(=O)Nc1nccs1)=C(/C)O	x	x	-5%
Cc1nc2ncnn2c(C)c1C/C=C/c1ccccc1	x	x	6%
Cc1onc(-c2ccccc2)c1C(=O)N1CCCN(C(=O)c2c(-c3ccccc3)noc2C)CC1	-11%	-7	-1%
O=C1CCCC/C1=N\Nc1ccc(OCc2ccccc2)cc1	-4%	31	1%
N#Cc1c(NC(=O)CSc2nc(-c3ccco3)cc(C(F)(F)F)n2)sc2c1CCCC2	u	-84*	u
COc1ccccc1OCc1ccc(C(=O)N/N=C/c2ccco2)cc1	-3%	-114*	-2%
Nc1nc(CN2CCC(Cc3ccccc3)CC2)nc(Nc2ccccc2)n1	-7%	-105*	7%
FC(F)(F)c1nnc2ccc(Sc3ccccn3)nn12	x	x	2%
COc1ccc(C2CC(=O)c3c(O)cc(O[C@H]4OC(COC5OC(C)C(O)C(O)[C@@H]5O)C(O)C(O)C4O)cc3O2)cc1O (stereo not given in full)	-11%	x	9%
COc1ccc(C(=O)N2CCC3(CCCN(Cc4nccs4)C3)CC2)cc1	-11%	x	-4%
Cc1cc(NC(=O)c2ccccc2F)ncc1NC(=O)c1cccs1	x	x	-5%
Cc1ccc(C)c(Oc2coc3cc(OCC(=O)Nc4ccccc4C(C)C)ccc3c2=O)c1	-14%	1	0%
CCN1C(=O)C(O)(CC(=O)c2ccc3c(c2)OCCO3)c2ccccc21 (stereo not given)	-16%	19	u
SMILES	HPGD block	PNC inhibitor	ALDH1A1 block
CC(=O)Nc1ccc(Nc2ccc3nonc3c2[N+](=O)[O-])cc1	x	x	22µM*
C/C=C/C1=Cc2ccccc2C(C(C(=O)OC)C(=O)OC)N1C(=O)OC (stereo not given)	-2%	x	3%
COc1ccc([N+](=O)[O-])cc1NC(=S)Nc1ccccc1	-28%	-5	u
COc1ccc(C(C)=O)cc1COC(=O)c1ccc(S(=O)(=O)N(C)C)cc1	x	x	7.1µM*
Cc1cc(C)cc(Oc2ccccc2/C=C\C(=O)O)c1	-5%	-86*	3%
CSC1=N/C(=C\c2ccc(C)s2)C(=O)S1	-5%	-4	-14%
Cc1c(CCOC(=O)c2ccccc2)sc[n+]1Cc1ccccc1	-3%	-19	7%
Cc1cc(N2CCOCC2)ccc1/C=C1\SC(=O)N(C(C)C)C1=O	-17%	13	5µM*
CCOc1ccccc1-n1nnnc1SCC(=O)Nc1cc2oc3ccccc3c2cc1OC	-8%	23	-5%
Cn1cccc1/C=C1/SC(=O)N(CC(=O)N2CCCC2)C1=O	x	x	3%
CC(C)NC(=O)N1CC[C@@]2(CCCN(S(=O)(=O)c3ccccc3)C2)C1	-2%	x	16%
Cc1ccc(OCC(=O)Nc2ccc(F)cc2)cc1C	u	-100*	10%
CC1=C(C#N)C(NC(=O)c2ccc(Cl)cc2)(C(F)(F)F)C(=O)N1 (stereo not given)	-3%	u	4%
O=C(CN1CCN(C(=O)c2c(F)cccc2F)CC1)Nc1ccccc1F	-2%	u	25µM*
